The target of the first test is Death-associated protein kinase 1 (Homo sapiens) (UniProt P53355). As to conditions: at 1 µM.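 Also: each value is a mean inhibition figure.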
Sequence of Death-associated protein kinase 1 (Homo sapiens) (P53355 whole entry, looked up): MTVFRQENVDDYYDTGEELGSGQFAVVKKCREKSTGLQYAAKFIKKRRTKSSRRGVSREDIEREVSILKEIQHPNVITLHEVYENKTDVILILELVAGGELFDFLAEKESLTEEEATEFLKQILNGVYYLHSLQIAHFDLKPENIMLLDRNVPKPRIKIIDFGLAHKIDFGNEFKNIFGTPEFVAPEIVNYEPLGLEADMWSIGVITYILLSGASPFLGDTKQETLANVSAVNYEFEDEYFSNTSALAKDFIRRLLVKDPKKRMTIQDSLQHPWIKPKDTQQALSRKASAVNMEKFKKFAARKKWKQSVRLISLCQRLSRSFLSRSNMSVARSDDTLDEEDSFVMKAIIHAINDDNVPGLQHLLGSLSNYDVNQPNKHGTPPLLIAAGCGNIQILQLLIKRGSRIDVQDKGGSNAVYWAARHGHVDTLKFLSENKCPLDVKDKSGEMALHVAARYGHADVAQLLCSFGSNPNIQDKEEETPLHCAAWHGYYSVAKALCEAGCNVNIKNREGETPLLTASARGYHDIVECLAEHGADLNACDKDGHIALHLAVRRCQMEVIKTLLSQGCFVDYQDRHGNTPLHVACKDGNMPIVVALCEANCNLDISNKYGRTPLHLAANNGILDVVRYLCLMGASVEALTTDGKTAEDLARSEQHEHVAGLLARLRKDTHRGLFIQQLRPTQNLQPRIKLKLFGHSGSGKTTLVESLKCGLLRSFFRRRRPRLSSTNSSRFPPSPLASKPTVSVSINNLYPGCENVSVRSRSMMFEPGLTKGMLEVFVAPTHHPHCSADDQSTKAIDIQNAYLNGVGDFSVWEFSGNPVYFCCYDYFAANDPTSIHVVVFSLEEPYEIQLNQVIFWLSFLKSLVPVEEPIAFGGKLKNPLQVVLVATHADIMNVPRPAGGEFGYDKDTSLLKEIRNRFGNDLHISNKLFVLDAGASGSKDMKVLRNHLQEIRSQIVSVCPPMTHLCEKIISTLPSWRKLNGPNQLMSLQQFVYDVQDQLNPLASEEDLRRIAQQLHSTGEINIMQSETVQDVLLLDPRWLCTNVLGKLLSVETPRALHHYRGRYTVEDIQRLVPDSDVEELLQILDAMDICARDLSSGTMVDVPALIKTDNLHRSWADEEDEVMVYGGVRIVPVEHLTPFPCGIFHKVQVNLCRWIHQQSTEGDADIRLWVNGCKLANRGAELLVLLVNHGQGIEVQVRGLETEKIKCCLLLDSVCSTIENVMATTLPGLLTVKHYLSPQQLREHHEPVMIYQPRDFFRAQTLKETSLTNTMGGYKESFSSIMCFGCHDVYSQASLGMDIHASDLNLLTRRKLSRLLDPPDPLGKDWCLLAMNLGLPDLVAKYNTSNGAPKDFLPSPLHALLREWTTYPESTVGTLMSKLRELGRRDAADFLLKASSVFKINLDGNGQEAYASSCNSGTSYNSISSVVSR
`COc1cccc(COc2cc(-n3cnc4ccccc43)sc2C(N)=O)c1`: the inhibition (usually the relative decrease from the control value, in per cent) was 1.02%.
Same read-out and setting: with `COc1cc(C=NNc2ncnc3c2cnn3Cc2ccccc2)ccc1O` the figure was -3.68%; with `CCn1c(-c2nonc2N)nc2c(C#CC(C)(C)O)nc(O[C@@H](CN)c3ccccc3)cc21`, 2.31%.
On the same count and under the same terms, with `COc1cc2c(cc1Nc1nc(Nc3ccsc3C(N)=O)c3cc[nH]c3n1)N(C(=O)CN(C)C)CCC2` the figure was 4.14%; with `NS(=O)(=O)c1ccc(N/C=C2\C(=O)Nc3ccc4ncsc4c32)cc1`, 9.33%; with `Nc1nonc1-c1nc2cnccc2n1C1CCCCC1`, -1.97%.
With `COc1cccc(-n2ncc3c(N/N=C/c4ccncc4)ncnc32)c1`, the inhibition worked out at 4.53%.
Consider `Cc1cc(-c2ccco2)cc(C)c1/C=C/c1cncc(-c2nn[nH]n2)c1`, for which the inhibition was 0.04%.
Still for that read-out and setting: the figure for `CCn1c(-c2nonc2N)nc2c(C#CC(C)(C)O)ncc(OCC3CCNCC3)c21` is 1.75%; for `Fc1ccc(-c2ncn(C3CCNCC3)c2-c2ccnc(Oc3ccccc3)n2)cc1` it is -1.87%; for `NS(=O)(=O)c1ccc(-c2ccc3c(NC(=O)C4CC4)n[nH]c3c2)cc1` it is 4.32%.
For the compound `CCn1c(-c2nonc2N)nc2c(C#CCN)ncc(OCCCN)c21`, the inhibition is -3.38%.
`NC(=O)c1sc(-n2cnc3cc(C(F)(F)F)ccc32)cc1OCc1ccccc1Br`: the inhibition is 0%.
For `CCn1c(-c2nonc2N)nc2c(C#CC(C)(C)O)ncc(OC[C@@H]3CCCN3)c21`, the inhibition is 0.89%.

Another test has as its target T1, Serine/threonine-protein kinase DCLK2 (Homo sapiens) (UniProt Q8N568).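 Also: reported value is the mean percent inhibition of DCAMKL2.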
T1 sequence (whole entry): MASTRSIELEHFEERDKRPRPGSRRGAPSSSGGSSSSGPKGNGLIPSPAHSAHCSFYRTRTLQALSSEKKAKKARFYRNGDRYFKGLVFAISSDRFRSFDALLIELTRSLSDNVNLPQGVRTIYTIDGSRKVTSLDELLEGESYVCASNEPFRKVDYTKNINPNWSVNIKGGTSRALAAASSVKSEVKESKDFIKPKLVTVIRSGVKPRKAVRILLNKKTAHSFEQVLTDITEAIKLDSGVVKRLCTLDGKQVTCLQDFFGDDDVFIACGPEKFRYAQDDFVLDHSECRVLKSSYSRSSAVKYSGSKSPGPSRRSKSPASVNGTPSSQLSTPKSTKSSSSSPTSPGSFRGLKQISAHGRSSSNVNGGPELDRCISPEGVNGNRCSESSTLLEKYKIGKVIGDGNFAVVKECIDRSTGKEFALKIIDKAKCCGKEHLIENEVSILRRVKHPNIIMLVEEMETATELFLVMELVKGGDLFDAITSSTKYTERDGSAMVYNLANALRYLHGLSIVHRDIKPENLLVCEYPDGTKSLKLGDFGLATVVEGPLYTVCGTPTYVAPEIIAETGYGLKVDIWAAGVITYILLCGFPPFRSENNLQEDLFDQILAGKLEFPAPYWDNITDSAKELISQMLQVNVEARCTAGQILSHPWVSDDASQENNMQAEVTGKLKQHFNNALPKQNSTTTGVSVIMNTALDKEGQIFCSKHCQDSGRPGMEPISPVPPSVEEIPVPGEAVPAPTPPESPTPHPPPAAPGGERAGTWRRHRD
Particulars: at 0.1 µM.
Consider `COc1cccc(COc2cc(-n3cnc4ccccc43)sc2C(N)=O)c1`, for which the inhibition was -0.3%.
On the same count and under the same terms, with `COc1cc(C=NNc2ncnc3c2cnn3Cc2ccccc2)ccc1O` the figure was -3.6%; with `CCn1c(-c2nonc2N)nc2c(C#CC(C)(C)O)nc(O[C@@H](CN)c3ccccc3)cc21`, 6.73%; with `COc1cc2c(cc1Nc1nc(Nc3ccsc3C(N)=O)c3cc[nH]c3n1)N(C(=O)CN(C)C)CCC2`, -2.25%.
Same read-out and setting: with `NS(=O)(=O)c1ccc(N/C=C2\C(=O)Nc3ccc4ncsc4c32)cc1` the figure was 0.08%; with `Nc1nonc1-c1nc2cnccc2n1C1CCCCC1`, -0.3%; with `COc1cccc(-n2ncc3c(N/N=C/c4ccncc4)ncnc32)c1`, 2.42%.
The same measure, in the same setting: with `Cc1cc(-c2ccco2)cc(C)c1/C=C/c1cncc(-c2nn[nH]n2)c1` the figure was -1.22%; with `CCn1c(-c2nonc2N)nc2c(C#CC(C)(C)O)ncc(OCC3CCNCC3)c21`, -3.05%; with `Fc1ccc(-c2ncn(C3CCNCC3)c2-c2ccnc(Oc3ccccc3)n2)cc1`, -4.56%.
`NS(=O)(=O)c1ccc(-c2ccc3c(NC(=O)C4CC4)n[nH]c3c2)cc1`: the inhibition turned out to be 0.37%.
Same read-out and setting: the figure for `CCn1c(-c2nonc2N)nc2c(C#CCN)ncc(OCCCN)c21` is -0.93%.
For `NC(=O)c1sc(-n2cnc3cc(C(F)(F)F)ccc32)cc1OCc1ccccc1Br`, the inhibition was -1.23%.
`CCn1c(-c2nonc2N)nc2c(C#CC(C)(C)O)ncc(OC[C@@H]3CCCN3)c21`: the inhibition is -1.55%.

The values above are taken from ChEMBL document CHEMBL1961873, “Compounds: GSK PKIS; Assays: Nanosyn kinase panel” (2012).
